According to PubChem BioAssay (NCATS):
“And” between values parts separate entries of the source, which are not always exact repeats. Equal entries are not always repeated. Inconclusive results are not listed. Some structures have more than one record in an assay (separate samples or runs), and their calls can disagree. The source made the active and inactive calls. Unless noted, calls come from the whole dose curve; as a rule, active = well fitted curve in the direction sought with a large enough effect; inconclusive = small, poorly fitted or top-dose-only effect, or another doubt; inactive = no such curve, though single readings can be large; an effect the other way counts as inactive or inconclusive.

How the values were obtained:
[1] = tested on: Zika virus NS2B-NS3 protease; assay: Primary screen GU AMC qHTS for Zika virus inhibitors (AID 1347154);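 note: 0% = no-inhibitor control and -100% = no-enzyme control; nearly all actives have a fitted effect of over 70% in size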
Method in brief: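 Unlinked Zika NS2B hydrophilic domain/NS3 protease domain noncovalent complex (25 nM final) in 10 mM Tris-HCl pH 8.0, 0.01% Tween 20, with AMC peptide substrate. Fluorescence (ex 340, em 450 nm) change over 15 min, room temperature; percent inhibition fitted to 4-parameter Hill equation.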

[2] = Counterscreen qHTS for small molecule stabilizers of the endoplasmic reticulum resident proteome: GLuc-NoTag assay (AID 1508627); note: potency is the fitted concentration of half-maximal effect;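 for activity change, negative = inhibition: 0% = thapsigargin alone and -100% = DMSO vehicle control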
Method in brief: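 Secreted GLuc lacking the SERCaMP modification is measured in SH-SY5Y cells exposed to compound for 19 h and then to thapsigargin (100 nM, 4 h) to deplete ER calcium; hits retested at 11 concentrations, up to 76.6 uM.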

[3] = Cell Viability qHTS for small molecule stabilizers of the endoplasmic reticulum resident proteome (AID 1508629); conditions: cell viability counter-screen, 100 nM thapsigargin for final 4 h;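 note: compound exposure about 46 h in total before the viability read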; note: potency is the fitted concentration of half-maximal effect;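 for max response: human SH-SY5Y neuroblastoma cells carrying the GLuc-SERCaMP reporter; % is set by controls: 0 for no effect and ±100 for the full control effect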
[4] = Confirmatory qHTS for small molecule stabilizers of the endoplasmic reticulum resident proteome: Secreted ER Calcium Modulated Protein (SERCaMP) assay (AID 1508628); note: nearly all actives have a fitted effect of over 40% in size; note: potency is the fitted concentration of half-maximal effect
Method in brief: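 Reporter secretion upon ER calcium depletion (100 nM thapsigargin, 4 h, 37C) is measured as medium luminescence with coelenterazine, after 16 h compound pretreatment of SH-SY5Y-GLuc-SERCaMP cells; primary at three concentrations up to 38.3 uM, follow-up at 11 (up to 76.6 uM).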

[5] = target: Cytochrome P450 1A2 (Homo sapiens) (UniProt P05177); assay: p450-cyp1a2 (AID 410; calls by dose curve; note: potency is the fitted concentration of half-maximal effect;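 for activity change, negative = inhibition: -100% = full effect of reference inhibitor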)
Chain of Cytochrome P450 1A2 (Homo sapiens) (P05177 whole entry, looked up): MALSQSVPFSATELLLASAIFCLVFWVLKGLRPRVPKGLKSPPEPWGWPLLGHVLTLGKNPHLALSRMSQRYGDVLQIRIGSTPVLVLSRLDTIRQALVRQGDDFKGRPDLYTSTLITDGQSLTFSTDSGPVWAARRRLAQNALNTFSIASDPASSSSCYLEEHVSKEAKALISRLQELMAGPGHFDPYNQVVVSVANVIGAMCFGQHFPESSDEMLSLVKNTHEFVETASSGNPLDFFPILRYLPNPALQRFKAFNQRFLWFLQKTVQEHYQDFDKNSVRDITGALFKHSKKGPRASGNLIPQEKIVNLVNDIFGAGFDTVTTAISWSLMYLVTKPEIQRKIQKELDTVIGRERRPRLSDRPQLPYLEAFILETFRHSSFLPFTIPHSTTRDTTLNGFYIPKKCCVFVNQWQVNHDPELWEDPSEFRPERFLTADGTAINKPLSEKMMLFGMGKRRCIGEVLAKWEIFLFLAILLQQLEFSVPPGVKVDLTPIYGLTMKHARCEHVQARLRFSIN
Method in brief: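 O-Demethylation of luciferin 6' methyl ether by human CYP1A2 is monitored as luciferase luminescence. Substrate sits at Km (100uM); enzyme is 20nM. Values are scaled to 57 uM furafylline as maximal inhibition.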

[6] = target: Glucocorticoid receptor (Homo sapiens) (UniProt P04150); assay: GR-GFP Redistribution (AID 450;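 active = compounds whose dose series gives a full or clear partial fitted curve of increased nuclear translocation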; note: potency is the fitted concentration of half-maximal effect); conditions: U2OS GR-GFP nuclear translocation, laser cytometry, 2 h
Chain of Glucocorticoid receptor (Homo sapiens) (P04150 whole entry, looked up, the tested form may be a part): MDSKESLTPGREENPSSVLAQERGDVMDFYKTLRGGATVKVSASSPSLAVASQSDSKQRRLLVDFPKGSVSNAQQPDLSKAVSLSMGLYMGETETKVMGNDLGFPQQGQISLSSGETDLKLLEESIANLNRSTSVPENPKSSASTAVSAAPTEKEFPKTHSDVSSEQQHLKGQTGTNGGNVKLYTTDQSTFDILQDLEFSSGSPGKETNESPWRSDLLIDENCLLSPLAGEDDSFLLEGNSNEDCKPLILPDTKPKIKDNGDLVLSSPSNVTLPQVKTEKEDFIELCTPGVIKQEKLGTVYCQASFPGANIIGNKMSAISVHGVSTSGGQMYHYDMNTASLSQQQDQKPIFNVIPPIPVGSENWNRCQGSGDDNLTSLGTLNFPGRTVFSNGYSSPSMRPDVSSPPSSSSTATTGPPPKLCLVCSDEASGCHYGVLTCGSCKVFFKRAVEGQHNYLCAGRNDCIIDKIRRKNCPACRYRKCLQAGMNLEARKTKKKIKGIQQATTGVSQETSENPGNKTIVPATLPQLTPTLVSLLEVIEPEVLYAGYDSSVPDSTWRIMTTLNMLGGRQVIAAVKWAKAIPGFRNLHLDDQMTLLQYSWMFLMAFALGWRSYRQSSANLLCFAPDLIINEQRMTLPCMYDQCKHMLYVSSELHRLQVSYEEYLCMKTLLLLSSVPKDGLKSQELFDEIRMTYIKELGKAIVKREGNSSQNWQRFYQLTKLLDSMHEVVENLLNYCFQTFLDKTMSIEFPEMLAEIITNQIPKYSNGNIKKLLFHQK

[7] = target: Glucocorticoid receptor (Homo sapiens) (UniProt P04150); assay: GR-EFC Redistribution (AID 451; calls by dose curve; note: potency is the fitted concentration of half-maximal effect); conditions: CHO-K1 GR-EFC translocation, beta-gal luminescence, 2 h
Method in brief: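 CHO-K1 cells stably expressing nuclear-localized β-gal enzyme acceptor and GR fused C-terminally to the enzyme donor fragment; ligand-driven nuclear translocation restores β-gal by complementation. Compounds titrated up to 46 uM final, 2 h at 37 °C; luminescence read.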

[8] = target: Mitogen-activated protein kinase 10 (Mus musculus) (UniProt Q61831); assay: JNK3 AlphaScreen Assay (AID 530; active = well fitted curve in either direction with a large enough effect, not every such curve was filed as active;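 note: kinase came from lysate of stimulated human HepG2 cells; signal reports phosphorylation of biotinylated GST-cJun 1-79 at Ser73 with 10 µM ATP; % is set by controls: 0 for no effect and ±100 for the full control effect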)
Method in brief: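 Phosphorylation of biotinylated GST-cJun(1-79) at Ser73 is measured by AlphaScreen proximity luminescence. Enzyme is JNK3 in HepG2 lysates activated with interleukin-1beta and tumor necrosis factor alpha; ATP is 10 uM final.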

[9] = target: Cytochrome P450 2C9 (Homo sapiens) (UniProt P11712); assay: qHTS Assay for Inhibitors and Substrates of Cytochrome P450 2C9 (AID 883); note: potency is the fitted concentration of half-maximal effect; nearly all actives have a fitted effect of over 60% in size
Chain of Cytochrome P450 2C9 (Homo sapiens) (P11712 whole entry, looked up): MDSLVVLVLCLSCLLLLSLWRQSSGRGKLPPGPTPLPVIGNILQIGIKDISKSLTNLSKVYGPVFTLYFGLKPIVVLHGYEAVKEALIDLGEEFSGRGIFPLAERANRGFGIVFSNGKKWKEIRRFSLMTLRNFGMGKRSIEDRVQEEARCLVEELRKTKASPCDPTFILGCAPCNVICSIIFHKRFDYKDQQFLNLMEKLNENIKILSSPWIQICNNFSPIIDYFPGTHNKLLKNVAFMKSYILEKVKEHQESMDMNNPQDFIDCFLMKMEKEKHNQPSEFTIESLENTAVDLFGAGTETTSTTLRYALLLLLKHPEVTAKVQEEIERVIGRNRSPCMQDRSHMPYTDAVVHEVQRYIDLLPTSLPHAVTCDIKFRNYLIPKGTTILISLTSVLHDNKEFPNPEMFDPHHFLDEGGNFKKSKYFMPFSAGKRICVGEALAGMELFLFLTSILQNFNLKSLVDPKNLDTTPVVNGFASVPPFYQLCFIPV
Method in brief: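 A luminogenic readout tracked human CYP2C9 (10nM) converting deoxyluciferin (100uM, at KM) in 25mM KPO4 during 60 min at 37C with regenerated NADPH. Values normalized to 57uM sulphaphenazole as complete inhibition.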

[10] = target: Cytochrome P450 2D6 (Homo sapiens) (UniProt P10635); assay: qHTS Assay for Inhibitors and Substrates of Cytochrome P450 2D6 (AID 891); note: potency is the fitted concentration of half-maximal effect; nearly all actives have a fitted effect of over 60% in size
Chain of Cytochrome P450 2D6 (Homo sapiens) (P10635 whole entry, looked up): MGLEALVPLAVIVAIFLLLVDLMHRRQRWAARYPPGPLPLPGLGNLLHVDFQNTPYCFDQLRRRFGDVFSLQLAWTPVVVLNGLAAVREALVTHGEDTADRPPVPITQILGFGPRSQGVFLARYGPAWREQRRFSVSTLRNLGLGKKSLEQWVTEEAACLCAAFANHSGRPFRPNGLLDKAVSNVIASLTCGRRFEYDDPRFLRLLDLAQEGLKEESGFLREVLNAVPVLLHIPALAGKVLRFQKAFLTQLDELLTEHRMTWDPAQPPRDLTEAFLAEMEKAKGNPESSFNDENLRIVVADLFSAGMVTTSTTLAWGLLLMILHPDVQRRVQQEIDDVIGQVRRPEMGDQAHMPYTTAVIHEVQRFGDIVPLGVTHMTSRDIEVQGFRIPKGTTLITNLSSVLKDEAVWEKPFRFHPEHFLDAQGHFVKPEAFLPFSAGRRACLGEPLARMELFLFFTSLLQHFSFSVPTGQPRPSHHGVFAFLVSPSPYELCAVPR
Method in brief: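 Luminescent read-out of luciferin formed by 5 nM human CYP2D6 demethylating 30 uM Luciferin-ME EGE (Km level) over 60 min at room temperature after NADPH regeneration addition. Data normalized to full inhibition by 1.43 uM quinidine.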

[11] = target: Cytochrome P450 2C19 (Homo sapiens) (UniProt P33261); assay: qHTS Assay for Inhibitors and Substrates of Cytochrome P450 2C19 (AID 899); note: potency is the fitted concentration of half-maximal effect; nearly all actives have a fitted effect of over 60% in size
Chain of Cytochrome P450 2C19 (Homo sapiens) (P33261 whole entry, looked up): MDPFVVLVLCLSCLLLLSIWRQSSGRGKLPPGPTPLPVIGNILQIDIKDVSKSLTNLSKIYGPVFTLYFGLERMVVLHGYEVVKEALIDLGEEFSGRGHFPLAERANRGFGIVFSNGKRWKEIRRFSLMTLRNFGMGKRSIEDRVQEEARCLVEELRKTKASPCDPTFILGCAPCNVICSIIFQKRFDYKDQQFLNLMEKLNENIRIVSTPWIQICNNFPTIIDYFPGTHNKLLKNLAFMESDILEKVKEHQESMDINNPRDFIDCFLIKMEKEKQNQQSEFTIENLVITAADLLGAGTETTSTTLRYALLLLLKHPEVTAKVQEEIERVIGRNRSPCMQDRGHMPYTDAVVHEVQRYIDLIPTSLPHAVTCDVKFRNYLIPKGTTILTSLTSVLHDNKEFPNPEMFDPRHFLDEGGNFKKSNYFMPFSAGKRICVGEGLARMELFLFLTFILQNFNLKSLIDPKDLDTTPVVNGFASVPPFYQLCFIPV
Method in brief: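 NADPH-dependent conversion of Luciferin-H EGE (10uM, at KM) by 5nM enzyme in 50mM KPO4, 60 min at 37C following 10 min compound preincubation. Stopped with luciferin detection buffer; luminescence read after 20 min.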

[12] = target: Ubiquitin carboxyl-terminal hydrolase 1 (Homo sapiens) (UniProt O94782); assay: Inhibitors of USP1/UAF1: Pilot qHTS (AID 504865);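 note: rhodamine fluorescence freed from ubiquitin-rhodamine substrate followed over time; top concentration of the series differs between compounds; % is set by controls: 0 for no effect and ±100 for the full control effect; nearly all actives have a fitted effect of over 35% in size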
Method in brief: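 USP1/UAF1 complex (1nM) preincubated with compound 15 min at room temperature, then Ub-Rho substrate (150nM final) added. Fluorescence read kinetically at 480/540 nm, 6 reads every 60 seconds. Buffer: 50mM HEPES pH 7.8, 0.5mM EDTA, 0.1 mg/ml BSA, 1mM TCEP, 0.01% Tween-20.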

[13] = target: DNA dC->dU-editing enzyme APOBEC-3G (Homo sapiens) (UniProt Q9HC16); assay: qHTS for inhibitors of Vif-A3G interactions: Validation (AID 588379); note: 0% is about no effect
Chain of DNA dC->dU-editing enzyme APOBEC-3G (Homo sapiens) (Q9HC16 whole entry, looked up): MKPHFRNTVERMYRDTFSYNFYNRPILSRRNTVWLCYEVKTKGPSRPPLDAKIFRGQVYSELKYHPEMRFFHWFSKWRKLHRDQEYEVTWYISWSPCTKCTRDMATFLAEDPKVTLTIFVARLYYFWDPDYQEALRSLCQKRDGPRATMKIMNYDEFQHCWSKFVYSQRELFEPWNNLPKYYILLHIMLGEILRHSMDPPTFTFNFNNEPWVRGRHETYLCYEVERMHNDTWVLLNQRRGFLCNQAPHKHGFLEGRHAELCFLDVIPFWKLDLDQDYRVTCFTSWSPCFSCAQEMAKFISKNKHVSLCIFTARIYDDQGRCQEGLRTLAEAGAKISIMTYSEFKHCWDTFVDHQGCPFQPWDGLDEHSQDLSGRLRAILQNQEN
Method in brief: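 Yellow fluorescence (Ex 488, Em 500-530) of Vif-coexpressing HeLa A3G-eYFP cells, scanned by Acumen cytometer, reports blocked A3G degradation. Cells plated at 700/well overnight at 37 deg C before compound addition, then a further overnight compound incubation at 37 deg C.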

[14] = AP1 Signaling Pathway (AID 357; active = well fitted curve in either direction with a large enough effect, not every such curve was filed as active;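 note: ME-180 reporter cells stimulated with EGF at its EC50 level; % is set by controls: 0 for no effect and ±100 for the full control effect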)
Method in brief: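 Beta-lactamase reporter under AP-1 response element, ME-180 background. Stimulus: EC50 EGF. Compound exposure 5 h, 37 °C. Detection: CCF4, 2.5 h RT, 460/530 nm. Values: AC50 from titration.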

[15] = NFAT Signaling Pathway (AID 444; active = well fitted curve in either direction with a large enough effect, not every such curve was filed as active;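 note: carbachol stimulus at about its EC50 of 1 µM final; % is set by controls: 0 for no effect and ±100 for the full control effect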); conditions: Jurkat NFAT-bla M1, carbachol, beta-lactamase ratio, 5 h; at 38 µM (top of the series)
Method in brief: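 Jurkat cells carrying an NFAT-driven β-lactamase reporter and co-transfected muscarinic M1 receptor were treated with compound plus carbachol (1 uM final, an EC50 level) for 5 h at 37 °C. CCF4 loading followed for 1 h at RT; 460/530 nm ratio gave %activity.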

[16] = target: Cytochrome P450 3A4 (Homo sapiens) (UniProt P08684); assay: qHTS Assay for Activators of Cytochrome P450 3A4 (AID 885); note: nearly all actives have a fitted effect of over 65% in size
Chain of Cytochrome P450 3A4 (Homo sapiens) (P08684 whole entry, looked up): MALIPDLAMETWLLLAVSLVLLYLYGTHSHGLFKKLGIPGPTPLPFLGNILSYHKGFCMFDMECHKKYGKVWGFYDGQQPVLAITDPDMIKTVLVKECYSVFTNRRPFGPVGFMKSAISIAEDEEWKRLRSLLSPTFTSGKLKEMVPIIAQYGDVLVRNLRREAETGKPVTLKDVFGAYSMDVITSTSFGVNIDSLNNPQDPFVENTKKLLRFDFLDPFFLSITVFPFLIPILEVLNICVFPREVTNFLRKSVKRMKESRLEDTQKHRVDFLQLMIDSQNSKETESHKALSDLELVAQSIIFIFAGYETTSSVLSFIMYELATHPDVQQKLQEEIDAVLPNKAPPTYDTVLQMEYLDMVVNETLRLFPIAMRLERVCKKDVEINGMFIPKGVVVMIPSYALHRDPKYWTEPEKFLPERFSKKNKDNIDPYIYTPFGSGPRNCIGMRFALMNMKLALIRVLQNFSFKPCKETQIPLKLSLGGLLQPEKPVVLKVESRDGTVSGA
Method in brief: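 Luminescent readout of luciferin formed from 25 uM Luciferin-PPXE (KM level) by 20 nM CYP3A4 in 200 mM KPO4, with 60 min NADPH-driven reaction at room temperature after 10 min compound exposure. Ketoconazole (57 uM) defined 100% inhibition.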

[17] = target: Muscarinic acetylcholine receptor M1 (Rattus norvegicus) (UniProt P08482); assay: qHTS Assay for Antagonists of Acetylcholine Muscarinic M1 Receptor: Measurement of IP-One Response (AID 944); note: nearly all actives have a fitted effect of over 75% in size
Chain of Muscarinic acetylcholine receptor M1 (Rattus norvegicus) (P08482 whole entry, looked up): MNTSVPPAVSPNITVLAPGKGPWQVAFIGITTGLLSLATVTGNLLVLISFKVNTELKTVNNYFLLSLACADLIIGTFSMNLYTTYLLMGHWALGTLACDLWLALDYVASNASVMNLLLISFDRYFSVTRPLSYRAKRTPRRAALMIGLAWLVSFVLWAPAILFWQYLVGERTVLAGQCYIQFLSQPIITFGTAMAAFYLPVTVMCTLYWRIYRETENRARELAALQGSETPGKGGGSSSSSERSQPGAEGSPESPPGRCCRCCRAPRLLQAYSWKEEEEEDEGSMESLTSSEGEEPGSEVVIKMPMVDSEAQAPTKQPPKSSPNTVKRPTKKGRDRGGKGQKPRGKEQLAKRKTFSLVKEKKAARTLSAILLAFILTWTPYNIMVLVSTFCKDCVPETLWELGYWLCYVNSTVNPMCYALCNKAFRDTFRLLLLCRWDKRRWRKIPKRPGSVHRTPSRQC
Method in brief: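 Antagonist mode with rat M1 receptor transfected into CHO cells. Compound is added first for 10 min, carbachol at its EC80 follows for 30 min, and lysis reagents then allow TR-FRET detection of accumulated IP1.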

[18] = target: Pyruvate kinase (Leishmania mexicana) (UniProt Q27686); assay: qHTS Validation Assay for Inhibitors of Leishmania Mexicana Pyruvate Kinase (AID 945);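 note: 0% = DMSO only neutral control wells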
Chain of Pyruvate kinase (Leishmania mexicana) (Q27686 2-499 E452W): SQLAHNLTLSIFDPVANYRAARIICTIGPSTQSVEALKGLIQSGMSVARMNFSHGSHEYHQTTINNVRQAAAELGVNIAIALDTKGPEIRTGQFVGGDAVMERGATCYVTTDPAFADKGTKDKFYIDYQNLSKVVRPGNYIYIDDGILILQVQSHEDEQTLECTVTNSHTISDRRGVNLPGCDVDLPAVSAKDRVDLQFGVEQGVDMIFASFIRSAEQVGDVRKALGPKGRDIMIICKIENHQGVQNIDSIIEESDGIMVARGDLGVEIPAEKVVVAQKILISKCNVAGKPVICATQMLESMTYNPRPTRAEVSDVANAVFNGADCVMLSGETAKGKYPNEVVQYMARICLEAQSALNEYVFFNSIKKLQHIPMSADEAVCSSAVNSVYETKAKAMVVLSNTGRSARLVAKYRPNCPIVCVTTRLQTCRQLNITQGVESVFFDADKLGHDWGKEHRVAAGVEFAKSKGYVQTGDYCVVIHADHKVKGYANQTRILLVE
Method in brief: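 LmPYK E451W 0.2 nM; 0.5 mM PEP, 0.1 mM ADP, 7 mM MgCl2, 50 mM KCl, imidazole pH 7.2, 0.01% Tween 20, 0.05% BSA; 1 h RT; PKLight luminescence; DMSO-normalized.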

[19] = target: Pyruvate kinase PKM (Homo sapiens) (UniProt P14618); assay: qHTS Assay for Activators of Human Muscle Pyruvate Kinase (AID 954; active = well fitted curve in the direction sought with a large enough effect, not every such curve was filed as active;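 note: 0% = uninhibited enzyme and -100% = no enzyme or full thiadiazolimine inhibition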)
Method in brief: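 ATP production by PKM2 detected via luciferase luminescence after 1 h room-temperature reaction (0.1 nM enzyme, PEP at Km 0.5 mM, ADP 0.1 mM, pH 7.2 imidazole buffer). Inhibition scaled to no-enzyme control; activation referenced to 0.3 nM enzyme wells.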

[20] = target: Alpha-galactosidase (Coffea arabica) (UniProt Q42656); assay: Counterscreen for Glucocerebrosidase Inhibitors: qHTS Assay for Coffee Bean alpha-Galactosidase at pH 4.5 (AID 957);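 note: plate controls were enzyme alone for no effect and no enzyme for full effect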
Chain of Alpha-galactosidase (Coffea arabica) (Q42656 whole entry, looked up): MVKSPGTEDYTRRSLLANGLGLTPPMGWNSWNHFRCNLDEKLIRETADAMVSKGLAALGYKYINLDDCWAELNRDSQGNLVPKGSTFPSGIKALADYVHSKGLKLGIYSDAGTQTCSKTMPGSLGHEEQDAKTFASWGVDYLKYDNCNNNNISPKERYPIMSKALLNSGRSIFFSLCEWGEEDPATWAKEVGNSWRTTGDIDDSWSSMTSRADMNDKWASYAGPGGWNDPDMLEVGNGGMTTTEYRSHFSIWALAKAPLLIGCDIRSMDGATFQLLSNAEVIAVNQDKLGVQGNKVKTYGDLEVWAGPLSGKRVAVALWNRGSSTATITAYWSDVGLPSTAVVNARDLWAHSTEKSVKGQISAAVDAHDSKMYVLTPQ
Method in brief: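 Enzyme is added first (2 nM final), then compounds titrated from 0.7 nM to 77 uM, then 80 uM 4-methylumbelliferyl alpha-D-galactopyranoside; after 20 min at room temperature a pH 10 NaOH/glycine stop precedes fluorescence reading at 365/440 nm.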

[21] = target: Alpha-galactosidase A (Homo sapiens) (UniProt P06280); assay: Counterscreen for Glucocerebrosidase Inhibitors: qHTS Assay for Human alpha-Galactosidase at pH 4.5 (AID 992); note: 0% is about no effect
Method in brief: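 Fluorogenic 1536-well qHTS at pH 4.5 (citrate, Tween-20): 2 nM enzyme, 80 uM 4-MU-alpha-galactoside, 20 min room temperature, NaOH/glycine stop. Titration 0.7 nM to 77 uM, data normalized to no-enzyme and full-activity controls, Hill-fitted AC50.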

[22] = target: alpha-glucosidase (Oryza sativa, rice) (UniProt Q653V4); assay: Counterscreen for Glucocerebrosidase Inhibitors: qHTS Assay for Rice alpha-Glucosidase at pH 5.0 (AID 997);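 note: 0% = full activity with enzyme and -100% = basal without enzyme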
Method in brief: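 Endpoint fluorogenic assay at pH 5.0: compounds (0.7 nM to 77 uM) titrated against 4 nM rice enzyme and 400 uM 4-MU-alpha-glucoside for 20 min at room temperature; NaOH/glycine stop, read ex 365/em 440 nm, Hill-fitted AC50.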

[23] = target: Alpha-galactosidase (Coffea arabica) (UniProt Q42656); assay: Counterscreen for Glucocerebrosidase Inhibitors: qHTS Assay for Coffee Bean alpha-Galactosidase at pH 5.9 (AID 998);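 note: plate controls were uninhibited enzyme for no effect and no-enzyme basal signal for full effect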
Method in brief: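 In 50 mM citric acid pH 5.9 with 0.005% Tween-20, coffee bean enzyme hydrolyses 80 uM 4-MU alpha-D-galactopyranoside over 20 min at RT. Activity is normalized to controls; AC50 comes from Hill-modelled concentration-response data.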

CC(C)=CCCN1CCC(NC(=O)C(O)(c2ccccc2)C2CCCC2)CC1 (stereo not drawn)
inactive: Potency [1] | Potency [2] | max response [3] 3.9%

CCC(Sc1ccccc1)C(=O)OC1CC2CCC(C1)N2C (stereo not drawn)
active: Potency [4] 5.62 µM
inactive: Potency [1] | Potency [2]

Fc1ccc(C(OCCN2CCN(C/C=C\c3ccccc3)CC2)c2ccc(F)cc2)cc1
active: Potency [5] 31.6 µM | Potency [9] 7.94 µM | Potency [10] 7.94 µM | Potency [11] 7.94 µM | Potency [2] 39.8 µM
inactive: Potency [6] > 46 µM | Potency [7] > 46 µM | outcome [8] | Potency [12] | Potency [13] | Potency [1]

CCC(Oc1ccc(Cl)cc1)C(=O)OC1CC2CCC(C1)N2C (stereo not drawn)
active: Potency [4] 8.91 µM
inactive: Potency [1]

CC(C)C[C@H](NC(=O)[C@H](Cc1ccccc1)NC(=O)CNC(=O)[C@H](C)NC(=O)[C@@H](N)Cc1ccc(O)cc1)C(=O)O
inactive: activity change, negative = inhibition [1] 14.3% [at 6.83 µM] | activity change, negative = inhibition [2] 12% [at 9.46 µM] | activity change, negative = decrease [4] 16.6% [at 9.4 µM] | max response [3] 9.07%

Fc1ccc(C(OCCN2CCN(C/C=C/c3ccccc3)CC2)c2ccc(F)cc2)cc1
inactive: Potency [1]
active: Potency [2] 44.7 µM | Potency [3] 20 µM

Oc1ccc2c3c1O[C@H]1c4[nH]c5ccccc5c4C[C@]4(O)[C@H](C2)N(CC2CC2)CC[C@@]314
inactive and 39.8 µM (active): Potency [5]
active: Potency [10] 2.51 µM and 631 nM
inactive: outcome [14] | activity change, negative = inhibition [15] 3.02% | Potency [6] > 46 µM | outcome [8] | Potency [16] | Potency [17] | outcome [18] | outcome [19] | outcome [20] | outcome [21] | outcome [22] | outcome [23] | Potency [13] | Potency [1] | Potency [2]
